This is a sample that favours compounds with a hit; in the whole collection about 19% have one here.
DT40 TDP1 CPT = DT40-hTDP1 cell growth loss with CPT | chicken DT40 Tdp1-/-;hTDP1 cells + 20 nM CPT, ATP luminescence, 48 h | Potency, µM (doses to about 46.2 µM), for the others: at the highest dose activity change, negative = growth inhibition, actives largely listed as inhibitors | 420,000 tested, 12% active; further: potency means the concentration at half of the fitted maximal effect; nearly all actives have a fitted effect of over 55% in size
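Chicken DT40 Tdp1-/- cells complemented with human TDP1, 400 cells/well, exposed to compounds plus 20 nM camptothecin for at least 48 h at 37 C; viability read as ATP content by CellTiter-Glo luminescence.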
TDP1 cell noCPT = qHTS for Inhibitors of human tyrosyl-DNA phosphodiesterase 1 (TDP1): qHTS in cells in absence of CPT | DT40 Tdp1-/- hTDP1 cells, no CPT, ATP luminescence, 48 h | Potency, µM (series often up to 46.2 µM), without a hit: at the highest dose activity change, negative = growth inhibition, hits mostly inhibitors | 420,000 tested, 15% active; further: potency means the concentration at half of the fitted maximal effect; nearly all actives have a fitted effect of over 55% in size
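Chicken DT40 Tdp1-/- cells stably complemented with human TDP1 were seeded at 400 cells/well with DMSO in place of 20 nM camptothecin. After compound pinning, cells grew at least 48 hr at 37 °C; viability read by CellTiter-Glo luminescence.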
IL1B secr inh = blocks inflammasome-driven IL-1 beta release; 360,000 tested, 4.7% active; activity change, % at 57.5 µM; THP-1 LPS/ATP IL-1B secretion, AlphaLISA, 16 h; stronger effect = lower value; AID 743279; in the data active means activity change below about -50%; inconclusive means mostly about -30% to -49%
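Secreted IL-1B measured by AlphaLISA bead assay after 16 h compound exposure of THP-1 cells; compounds (final up to 57.5 uM) added 1 h before LPS (250 ng/mL) and ATP (1.25 mM) stimulation; lower signal means less secretion.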
HT1080-NT tox = kills 2HG-producing HT-1080-NT fibrosarcoma cells | Potency, µM (series often up to 46.1 µM), for inactives: at the highest dose activity, negative = less viability, actives largely listed as cytotoxic | 360,000 tested, 1.6% active | AID 686970 | HT-1080-NT fibrosarcoma viability, CellTiter-Glo ATP luminescence, 48 h;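 further: NT is the 2HG producing partner of a matched IDH1 knockdown line; potency means the concentration at half of the fitted maximal effect; 0% = DMSO-treated cells and -100% = media-only wells without cells; nearly all actives have a fitted effect of over 55% in size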
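A 48-hour cytotoxicity screen used HT-1080-NT cells plated 2 hours before compound delivery. ATP-based CellTiter-Glo luminescence measured viability, normalized to DMSO and no-cell controls.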
HT1080 IDH1KD tx = HT-1080 IDH1 knockdown cell toxicity (counter line) | HT-1080 IDH1 knockdown viability, ATP luminescence, 48 h | Potency, µM (highest dose often 46.1 µM), without a hit: top-dose activity, negative = toxicity, actives largely listed as cytotoxic | 360,000 tested, 2% active;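 further: potency means the concentration at half of the fitted maximal effect; 0% = DMSO wells and -100% = cell-free medium wells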
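Viability of IDH1-knockdown HT-1080 fibrosarcoma cells was assessed by CellTiter-Glo after 48 h at 37 °C with titrated compound; concentration-effect curves were classified by fit quality and response size.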
The depositor's hits bear a star; ! = not active in a repeat. Unless noted, the call rests on the fitted dose curve; in most records, active means well fitted curve in the direction sought with a large enough effect; inconclusive means small, poorly fitted or top-dose-only effect, or another doubt; inactive means no such curve, though single readings can be large; an effect the other way counts as inactive or inconclusive. Unless noted, on the % scale 0 is the no-effect control and ±100 the full control effect.

Results for COc1cc(N(C(=O)Cc2cccs2)C(C(=O)NC2CCCCC2)c2ccc(C)cc2)ccc1-n1cnnn1 (configuration not stated) ?
DT40 TDP1 CPT: 20.6µM*; TDP1 cell noCPT: 13µM*; IL1B secr inh: 0.9; HT1080-NT tox: -7.9%; HT1080 IDH1KD tx: -18.0%

What do the screens show for `COc1cccc(CC2(CO)CCCN(Cc3cc4ccccc4[nH]3)C2)c1` (configuration not stated)?
DT40 TDP1 CPT: inconclusive; TDP1 cell noCPT: inconclusive; IL1B secr inh: -53.5*; HT1080-NT tox: inconclusive; HT1080 IDH1KD tx: 23.1µM*

Results for Cc1cccc(N(C)c2nc3ccc(C(=O)c4ccccc4)cc3n3c(C)nnc23)c1 ?
DT40 TDP1 CPT: inconclusive; TDP1 cell noCPT: 20.6µM*

Results for COc1ccc(C2N(c3ccc(Cl)cc3)N=C(C(C)=O)N(C)N2C(C)=O)cc1 (configuration not stated) ?
DT40 TDP1 CPT: -13.9%; TDP1 cell noCPT: inconclusive; IL1B secr inh: -58.1*; HT1080-NT tox: inconclusive; HT1080 IDH1KD tx: inconclusive

Results for Cc1cc(S(=O)(=O)N2CCOCC2)ccc1OCC(=O)Nc1ccccc1F ?
DT40 TDP1 CPT: 2.3%; TDP1 cell noCPT: 14.6%; IL1B secr inh: 17.6; HT1080-NT tox: -0.9%; HT1080 IDH1KD tx: 1.4%

What do the screens show for `Cn1cc(C2=C(c3ccc(Cl)cc3Cl)C(=O)NC2=O)c2ccccc21`?
DT40 TDP1 CPT: inconclusive; TDP1 cell noCPT: 11.2µM*!; IL1B secr inh: -1.3; HT1080-NT tox: 2.9%; HT1080 IDH1KD tx: -27.4%

How did Cc1occc1C(=O)N1CCN(C(c2ccccc2)c2ccccc2)CC1 do in these assays?
DT40 TDP1 CPT: inconclusive; TDP1 cell noCPT: inconclusive; IL1B secr inh: -14.0; HT1080-NT tox: 0.9%; HT1080 IDH1KD tx: -0.1%

Results for CN(C(=O)COC(=O)c1cccc(S(=O)(=O)N2CCCCCC2)c1)c1ccccc1 ?
DT40 TDP1 CPT: 0.8%; TDP1 cell noCPT: -29.1%; IL1B secr inh: 14.5; HT1080-NT tox: -1.0%; HT1080 IDH1KD tx: 0.0%

Results for O=C(Nc1ccc2oc(-c3ccccc3)nc2c1)c1ccncc1 ?
DT40 TDP1 CPT: 16.4µM*; TDP1 cell noCPT: 11.6µM*; IL1B secr inh: -5.5; HT1080-NT tox: -10.8%; HT1080 IDH1KD tx: -18.9%

How did COc1cc(C2N=C(N)Nc3nc4ccccc4n32)ccc1OCCC(C)C (configuration not stated) do in these assays?
DT40 TDP1 CPT: 23.1µM*; TDP1 cell noCPT: 18.4µM*

What do the screens show for `CCN(CC(=O)Nc1ccccc1Br)Cc1nc2ccccc2c(=O)[nH]1`?
DT40 TDP1 CPT: inconclusive; TDP1 cell noCPT: inconclusive; IL1B secr inh: -9.0; HT1080-NT tox: -5.1%; HT1080 IDH1KD tx: -5.9%

Results for CN(C)c1ccccc1C(=O)N1CCCC(Nc2ccc(F)cc2)C1 (configuration not stated) ?
DT40 TDP1 CPT: -15.4%; TDP1 cell noCPT: 3.0%; IL1B secr inh: 26.5; HT1080-NT tox: -2.3%; HT1080 IDH1KD tx: -3.3%

What do the screens show for `O=[N+]([O-])c1ccc(Cl)cc1NCCCN1CCOCC1`?
DT40 TDP1 CPT: 7.6%; TDP1 cell noCPT: 8.4%; IL1B secr inh: 4.2; HT1080-NT tox: -12.8%; HT1080 IDH1KD tx: 0.2%

How did Cc1cc(Cl)c2c(c1)[C@]1(C(=O)N2)[C@@H]2C(=O)N(Cc3ccccc3)C(=O)[C@@H]2[C@@H]2CCCN21 do in these assays?
DT40 TDP1 CPT: inconclusive; TDP1 cell noCPT: inconclusive; IL1B secr inh: 18.2; HT1080-NT tox: inconclusive; HT1080 IDH1KD tx: inconclusive

How did COc1ccc(NC(=O)N2CCCC3(CCN(S(=O)(=O)c4ccccc4)CC3)C2)cc1 do in these assays?
DT40 TDP1 CPT: 14.4%; TDP1 cell noCPT: -26.8%

How did CC1(C(=O)NCCC(F)(F)F)Cc2c(-c3cccc(C(N)=O)c3)ccnc2O1 (configuration not stated) do in these assays?
DT40 TDP1 CPT: inconclusive; TDP1 cell noCPT: 0.82µM*; IL1B secr inh: -8.7; HT1080-NT tox: inconclusive; HT1080 IDH1KD tx: inconclusive

What do the screens show for `COc1ccccc1CNC(=O)CN1C(=O)CCc2cc(S(=O)(=O)N3CCOCC3)ccc21`?
DT40 TDP1 CPT: -14.7%; TDP1 cell noCPT: -4.8%

Results for COc1ccccc1-c1cnc(C(O)c2ccc(C)cc2C)[nH]1 (configuration not stated) ?
DT40 TDP1 CPT: -27.8%; TDP1 cell noCPT: inconclusive; IL1B secr inh: -9.5; HT1080-NT tox: -9.6%; HT1080 IDH1KD tx: -2.7%

How did O=C(Nc1ccccn1)c1ccc(Cl)c(S(=O)(=O)N2CCOCC2)c1 do in these assays?
DT40 TDP1 CPT: 3.3%; TDP1 cell noCPT: 21.6%; IL1B secr inh: 7.9; HT1080-NT tox: -0.5%; HT1080 IDH1KD tx: -0.1%

What do the screens show for `CCOC(=O)C1(Cc2ccc(OC)cc2)CCN(S(C)(=O)=O)CC1`?
DT40 TDP1 CPT: -12.3%; TDP1 cell noCPT: -6.0%; IL1B secr inh: 18.9; HT1080-NT tox: -2.0%; HT1080 IDH1KD tx: 5.9%

Results for COc1ccccc1OC(=O)c1cc(Cl)nc2ccccc12 ?
DT40 TDP1 CPT: -28.8%; TDP1 cell noCPT: -2.4%; IL1B secr inh: 23.6; HT1080-NT tox: 1.5%; HT1080 IDH1KD tx: -26.9%

What do the screens show for `Cc1cc(N=Cc2c(O)n(-c3ccc4c(c3)OCO4)c(=O)c3ccccc23)ccn1`?
DT40 TDP1 CPT: 18.4µM*; TDP1 cell noCPT: 18.4µM*; IL1B secr inh: inconclusive; HT1080-NT tox: inconclusive; HT1080 IDH1KD tx: inconclusive

Results for O=C(CCCCn1c(=O)c2ccccc2n(CC(=O)Nc2ccc(F)cc2F)c1=O)NCc1ccccc1Cl ?
DT40 TDP1 CPT: -9.8%; TDP1 cell noCPT: -19.3%

How did NS(=O)(=O)c1ccc2nc(NC(=O)Nc3ccccc3F)sc2c1 do in these assays?
DT40 TDP1 CPT: inconclusive; TDP1 cell noCPT: 8.2µM*; IL1B secr inh: inconclusive; HT1080-NT tox: 23.2%; HT1080 IDH1KD tx: -2.6%

Results for CCN(CC(=O)Nc1cc(Cl)ccc1C)C(=O)CCS(=O)(=O)c1ccc(Cl)cc1 ?
DT40 TDP1 CPT: 18.4µM*; TDP1 cell noCPT: inconclusive; IL1B secr inh: -29.5; HT1080-NT tox: 3.9%; HT1080 IDH1KD tx: 0.5%

How did Cc1cc(-c2onc(C)c2C(=O)Nc2ccc(C(F)(F)F)cc2)no1 do in these assays?
DT40 TDP1 CPT: 3.5%; TDP1 cell noCPT: -1.6%; IL1B secr inh: 26.8; HT1080-NT tox: 3.9%; HT1080 IDH1KD tx: 7.9%

How did CC1CCC(N2CC(=O)N(C3CCCCC3)C(c3ccc(F)cc3)C2=O)CC1 (configuration not stated) do in these assays?
DT40 TDP1 CPT: 3.9%; TDP1 cell noCPT: -20.9%

What do the screens show for `Cc1cccc(C)c1NC(=O)C(c1ccccc1)N1CCOCC1` (configuration not stated)?
DT40 TDP1 CPT: -8.7%; TDP1 cell noCPT: -13.1%; IL1B secr inh: -23.4; HT1080-NT tox: 20.1%; HT1080 IDH1KD tx: 10.8%

How did CC(=NNC(=S)N1CC2CCC(CC2)C1)c1ccncn1 do in these assays?
DT40 TDP1 CPT: 0.0366µM*; TDP1 cell noCPT: 0.0291µM*; IL1B secr inh: 0.0; HT1080-NT tox: 16.4µM*; HT1080 IDH1KD tx: inconclusive
